These results are taken from PubChem BioAssay AID371 (SRMLSC, 2006).

Screen size: about 3,300 compounds; about 280 (8.5%) were called active.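 The calls were made as follows: active = mean growth inhibition over the two runs of 50% or more; inactive = mean growth inhibition under 50%.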 Many of the other results were omitted from the sample, so actives are more common in it than they were.

A short description of this test: A549 NSCLC cell proliferation inhibitors – ATP luminescence, human non-small cell lung line, primary screen (AID 371).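 Also: compound exposure lasted 72 h before the ATP read; 0% = untreated cell signal and 100% = no luminescence left.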 The following applies: at 10 µM, stronger effect = higher value.
Turning to `CCCc1[nH]n(-c2nc3ccccc3s2)c(=O)c1C=NCCN1CCOCC1`, the growth inhibition was 3.16% (inactive).
In the case of `c1ccc(C2Nc3ccccc3-c3nc4ccccc4n32)nc1` (configuration not stated) it was 26% (inactive); in that of `COCCCn1c2nc3ccccc3nc2c2c(=O)n(CC3CCCO3)cnc21` (configuration not stated), 3.37% (inactive).
Then `COCCNc1nc2c(c(=O)n(Cc3ccc(OC)cc3)c(=O)n2C)n1C`, with 12.2% (inactive); and `Cc1ccc(OCC(=O)N(C)CCc2ccccn2)cc1`, with -1.84% (inactive).
Then `CCOc1nc(-c2ccncc2)nc2ccccc12`, with 10.3% (inactive).
As to `Cc1ccc2[nH]c3c(c2c1)CN(C(=O)CN1CCN(c2ccccn2)CC1)CC3`, the growth inhibition is 15.6% (inactive).
Then `N#Cc1nc(-c2cccs2)oc1NCc1ccccc1`, with 37.1% (inactive); and `CCc1oc2ccccc2c1C(=O)c1cc(Br)c(O)c(Br)c1`, with 67.4% (active).
As to `O=c1cc(O)nc2n1CCCS2`, the growth inhibition is 2.49% (inactive).
Then `C=C1[C@@H](C)C2[C@H](Cc3ccccc3)NC(=O)[C@]23OC(=O)CC[C@H](O)CCC[C@H](C)C/C=C/[C@H]3[C@@H]1O` (some centres not stated), with 61% (active); and `CC(=O)c1cc2c(=O)c3ccccc3oc2nc1C`, with -5.08% (inactive).
Then `CC(NC(=O)Nc1ncccn1)(C(F)(F)F)C(F)(F)F`, with 0.51% (inactive).
In the case of `CCOC(=O)CCNc1n[nH]c(=O)[nH]c1=O` it was 4.05% (inactive); in that of `COc1ccccc1NC(=O)C1=C(C)NC(SCC(=O)c2ccc(C)cc2)=C(C#N)C1c1ccco1` (configuration not stated), 18.3% (inactive); in that of `CC(NCCc1ccc(O)cc1)C(O)c1ccc(O)cc1` (configuration not stated), 1.42% (inactive).
`C=CCn1c(=O)c(C(=O)NCCN(CC)CC)c(O)c2ccccc21`: the growth inhibition is 13.9% (inactive).
In the case of `CCc1nnc(NC(=O)CSc2nc(C)c3c(c2C#N)CCCC3)s1`, the growth inhibition is 47.6% (inactive).
In the case of `CCOC(=O)C(C(=O)OCC)N(C#N)c1nc(SC)nc(N(C)C)n1` it was -4.38% (inactive); in that of `Cc1cccn2c(=O)c3cc(C(=O)NCc4cccnc4)c(=N)n(C)c3nc12`, -1.19% (inactive).
As for `OCCN1CCN(CCCN2c3ccccc3Sc3ccc(Cl)cc32)CC1`, the growth inhibition is 90.6% (active).
Then `CC(=O)NCC(=O)OCN1C(=O)c2ccccc2C1=O`, with -2.75% (inactive).
In the case of `COC(=O)c1sc(NC(=O)c2oc3ccccc3c2C)nc1C` it was 33.4% (inactive).
In the case of `COc1ccc2nc(SCC(=O)O)nc(C)c2c1` it was -2.56% (inactive); in that of `CCc1nc2n[nH]c(N)c2c2c1CSC(C)(C)C2`, 12.5% (inactive).
As for `CC1(C)Cc2c(oc3ncn4ncnc4c23)CO1`, the growth inhibition was 0.31% (inactive).
In the case of `CCCCc1[nH]c(=O)c(C#N)c2c1CSC(C)(C)C2` it was 7.58% (inactive); in that of `COc1cccc(/C(O)=C2/C(=O)C(=O)N(CCCN(C)C)C2c2cccc(Cl)c2)c1` (configuration not stated), -2.1% (inactive); in that of `CCCCc1nc(NCCNC(=O)c2ccco2)c(C#N)c2c1CSC(C)(C)C2`, 56.1% (active).
In the case of `CCOC(=O)CC(C#N)c1cn(C)c2ccccc12` (configuration not stated) it was 3.83% (inactive).
Then `CCCCOc1ccc(CSC(CC(=O)O)C(=O)O)cc1` (configuration not stated), with -2.76% (inactive); and `CCSc1nc(N)c2c3c(sc2n1)CCC3`, with 6.53% (inactive).
Take `N#CC1=C(SCc2ccccc2)NC2=C(C(=O)CCC2)C1c1ccc2c(c1)OCO2` (configuration not stated): the growth inhibition is 35.2% (inactive).
Turning to `COc1cccc(C2C(C(=O)c3cc4ccccc4o3)=C(O)C(=O)N2CCN(C)C)c1OC` (configuration not stated), the growth inhibition was 1.22% (inactive).
In the case of `C=CCn1c(=N)c(C(=O)OCC)cc2c(=O)n3cccc(C)c3nc21` it was 16.9% (inactive); in that of `Cc1nc(SCC(=O)Nc2ccc3c(c2)OCO3)c(C#N)c2c1CCCC2`, 18.5% (inactive).
In the case of `COc1ccc(/C(O)=C2/C(=O)C(=O)N(CCN3CCOCC3)C2c2ccccn2)cc1OC` (configuration not stated) it was 0.85% (inactive); in that of `COc1cc(S(=O)(=O)N2CCN(C)CC2)c(OC)cc1Br`, 6.26% (inactive).
Then `C=CCN(C(=O)CCC(=O)O)C1CC(=O)N(c2ccc(OCCC)cc2)C1=O` (configuration not stated), with 34.7% (inactive); and `N#Cc1c(N2CCCCC2)nc(N2CCCCC2)c2c1CCN(Cc1ccccc1)C2`, with 19.3% (inactive).
Regarding `CCOC(=O)c1c(CN2CCCCC2)oc2ccc(OC)cc12`, the growth inhibition was 5.15% (inactive).
Then `Cc1nnc2n(-c3ccccc3)c(=O)c3c4c(sc3n12)COC(C(C)C)C4` (configuration not stated), with 13.4% (inactive).
Then `Cn1c(OCc2ccc3c(c2)OCO3)nc2c1c(=O)n(Cc1cccc(Cl)c1)c(=O)n2C`, with -0.73% (inactive).
In the case of `CCNC(=O)c1cc2c(=O)n3cccc(C)c3nc2n(CCc2ccccc2)c1=N` it was 70.5% (active).
Regarding `COCCn1c(N)c(C(=O)NCC2CCCO2)c2nc3ccccc3nc21` (configuration not stated), the growth inhibition is 23.5% (inactive).
In the case of `COC(=O)c1cccc(Nc2cc(C)nc(-c3ccccc3O)n2)c1` it was 17.6% (inactive); in that of `CC1N(O)C(c2ccc(Cl)cc2Cl)N(O)C1(C)C` (configuration not stated), -11.8% (inactive); in that of `COc1cc(/C=C/C(=O)CC(=O)/C=C/c2ccc(O)c(OC)c2)ccc1O`, 75.3% (active).
For the compound `CCCCOc1ccccc1C(=O)NCCCC(=O)O`, the growth inhibition is -2.38% (inactive).
Then `CCOC(=O)c1c(NC(=O)CCN2CCOCC2)sc2c1CC(C)(C)OC2`, with 5.84% (inactive); and `CCOc1cccc(-c2nnc3sc(COc4ccccc4)nn23)c1`, with 3.57% (inactive); and `Cc1cc(C)n(S(=O)(=O)/C=C/c2ccccc2)n1`, with 68.5% (active).
Consider `CC(=Nc1cccc(O)c1)c1sc2ccccc2c1O`, for which the growth inhibition was 71.6% (active).
In the case of `CC1CCc2cc(F)cc3c(O)c(C(=O)Nc4cnccn4)c(=O)n1c23` (configuration not stated) it was 26.4% (inactive).
`COC(=O)CSC1=C(C#N)C(=O)NC2(CCCCC2)S1`: the growth inhibition is 7.6% (inactive).
In the case of `CCOP(=O)(c1ccccc1)c1nc(-c2ccccc2C)oc1N1CCCCC1` (configuration not stated) it was 90.3% (active); in that of `CCN(CC)CCNC(=O)c1ccccc1N`, 2.63% (inactive); in that of `Cc1ccc(-n2c(N)c(C(N)=O)sc2=S)cc1`, 6.9% (inactive).
Then `COC(=O)c1cc(Br)c(=O)n(Cc2ccc3c(c2)OCO3)c1`, with 9.14% (inactive); and `OC1(C2(O)CC(c3ccccc3)ON2)CCCCC1` (configuration not stated), with 19.6% (inactive).
Then `CCOc1cc2nc(-c3ccc(OC)c(OC)c3)nc(N3CCOCC3)c2cc1OC`, with 66.5% (active).
As for `CC(=O)Nn1cnc2c(c1=O)C1(CCCC1)Cc1ccccc1-2`, the growth inhibition was 16.8% (inactive).
Then `CCn1c(SCC(=O)Nc2ccccc2C(=O)OC)nnc1-c1ccc(N)cc1`, with -4.2% (inactive); and `C=CCNc1nc(N2CCOCC2)c(C#N)c2c1CN(C)CC2`, with 2.03% (inactive).
Then `Cn1c(=O)c2c(nc(NCc3ccc4c(c3)OCO4)n2Cc2ccccc2Cl)n(C)c1=O`, with 20.1% (inactive); and `CCOc1ccc2c(C)nc(NC3=NC(C)(C)C=C(C)N3)nc2c1`, with 72% (active).
Then `COc1ccc(CCCNC(=O)CC#N)cc1OC`, with 0.39% (inactive); and `Cc1cc2c(C)nc(Cc3ccccc3)nc2o1`, with 1.92% (inactive).
Turning to `COc1ccc(OC)c(C2C(C(=O)c3ccco3)=C(O)C(=O)N2CCCN2CCOCC2)c1` (configuration not stated), the growth inhibition is 4.05% (inactive).
Then `CCOc1ccc(C2/C(=C(/O)c3ccc(OC)cc3)C(=O)C(=O)N2c2cc(C)on2)cc1OC` (configuration not stated), with -9.53% (inactive); and `N/C(CCCN1CCCCC1)=N/O`, with -8.24% (inactive).
In the case of `CSc1nc(Oc2ccc(=O)[nH]n2)nc(N(C)C)n1` it was 2.49% (inactive); in that of `COC(=O)C(NC(=O)c1ccco1)(Nc1ccc(Br)cn1)C(F)(F)F` (configuration not stated), 22.7% (inactive); in that of `N=c1c2c(-c3ccccc3)c(-c3ccccc3)n(Cc3ccccc3)c2ncn1CCCn1ccnc1`, 91.5% (active).
As for `O=C(NCCO)C1(c2ccccc2)CCCC1`, the growth inhibition was 0.3% (inactive).
As for `COc1cc2nc(N3CCN(C(=O)c4ccco4)CC3)nc(N)c2cc1OC`, the growth inhibition was 82.5% (active).
Regarding `CCOC(=O)C1CCN(c2nc3ccccc3nc2C(C#N)C(=O)NCCc2ccccc2)CC1` (configuration not stated), the growth inhibition was 30.8% (inactive).
Then `Cc1ccc2[nH]c3c(N4CCCCCC4)ncnc3c2c1`, with 72.1% (active); and `CCOC(=O)c1[nH]c2ccccc2c1NC(=O)CCN1CCN(C(=O)OCC)CC1`, with 1.45% (inactive).
Then `O=C1CC(N(O)C2CC(=O)N(Cc3ccccc3)C2=O)C(=O)N1Cc1ccccc1` (configuration not stated), with 9.01% (inactive).
Then `CN1CCN(CCCCC(=O)c2ccccc2)CC1`, with 6% (inactive); and `CCN(CC)CCNC(=O)c1cc(S(C)(=O)=O)ccc1OC`, with -4.61% (inactive); and `C=CCOn1c(=O)c(-c2cc3ccccc3o2)[n+]([O-])c2ccccc21`, with 8.84% (inactive).
Consider `O=C1c2ccccc2C(=O)C1c1ccc2ccccc2n1`, for which the growth inhibition is 74.9% (active).
Consider `NC(=O)CSc1nnc2n(-c3ccccc3)c(=O)c3c4c(sc3n12)CCCCC4`, for which the growth inhibition is 46% (inactive).
In the case of `Cc1cccc(OCC(=O)NCC(=O)n2nc(C)cc2C)c1` it was 1.47% (inactive).
Then `Nc1c(C(=O)NCc2ccco2)sc2nc(N3CCOCC3)c3c(c12)CCCC3`, with 18.2% (inactive); and `CC(=O)C(=[N+]=[N-])C(=O)NCc1ccccc1`, with -2.8% (inactive); and `O=C1C2ON(c3ccccc3)C(c3ccncc3)C2C(=O)N1c1ccc(Br)cc1` (configuration not stated), with -9.58% (inactive).
For `COc1cccc(N2CCN(C3CC(=O)N(c4cccc(Cl)c4)C3=O)CC2)c1` (configuration not stated), the growth inhibition is 4.23% (inactive).
Regarding `CC(C)CC(=O)Nc1ccccc1N1CCCC1`, the growth inhibition is 3.4% (inactive).
In the case of `Cc1cc(C)nc(N(C#N)CN2C(=O)c3ccccc3C2=O)n1` it was -0.78% (inactive).
Then `CCCCCCc1cc2cc(-c3nnc(-c4ccccc4O)o3)c(=O)oc2cc1O`, with 95% (active).
In the case of `CN(C)CC(O)COc1ccc(-c2ccc(C#N)cc2)cc1` (configuration not stated) it was 64.2% (active); in that of `CC(C)Cc1nc(N2CCCCC2)c(C#N)c2c1CCC2`, 20.9% (inactive); in that of `O=C(O)/C=C/c1ccc(O)c(O)c1`, -1.3% (inactive).
Consider `CCCCCCCCNC(C)C(O)c1ccc(SC(C)C)cc1` (configuration not stated), for which the growth inhibition was 92.4% (active).
